This is one part of a sample in which hits are shown more often than they occur.
IDE exosite FP: exo-site inhibitors of human insulin-degrading enzyme. P14735. purified IDE, FL-6b probe fluorescence polarization; active compounds read low. z-score at 20 µM. actives 6.3% (n = 17,000). AID 1259349;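 active = z-score of -3 or lower, meaning strong loss of probe binding signal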;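 also: His-tagged human IDE residues 42-1019 made in E. coli with 30 nM FL-6b probe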
Target sequence (P14735 42-1019 limits assumed): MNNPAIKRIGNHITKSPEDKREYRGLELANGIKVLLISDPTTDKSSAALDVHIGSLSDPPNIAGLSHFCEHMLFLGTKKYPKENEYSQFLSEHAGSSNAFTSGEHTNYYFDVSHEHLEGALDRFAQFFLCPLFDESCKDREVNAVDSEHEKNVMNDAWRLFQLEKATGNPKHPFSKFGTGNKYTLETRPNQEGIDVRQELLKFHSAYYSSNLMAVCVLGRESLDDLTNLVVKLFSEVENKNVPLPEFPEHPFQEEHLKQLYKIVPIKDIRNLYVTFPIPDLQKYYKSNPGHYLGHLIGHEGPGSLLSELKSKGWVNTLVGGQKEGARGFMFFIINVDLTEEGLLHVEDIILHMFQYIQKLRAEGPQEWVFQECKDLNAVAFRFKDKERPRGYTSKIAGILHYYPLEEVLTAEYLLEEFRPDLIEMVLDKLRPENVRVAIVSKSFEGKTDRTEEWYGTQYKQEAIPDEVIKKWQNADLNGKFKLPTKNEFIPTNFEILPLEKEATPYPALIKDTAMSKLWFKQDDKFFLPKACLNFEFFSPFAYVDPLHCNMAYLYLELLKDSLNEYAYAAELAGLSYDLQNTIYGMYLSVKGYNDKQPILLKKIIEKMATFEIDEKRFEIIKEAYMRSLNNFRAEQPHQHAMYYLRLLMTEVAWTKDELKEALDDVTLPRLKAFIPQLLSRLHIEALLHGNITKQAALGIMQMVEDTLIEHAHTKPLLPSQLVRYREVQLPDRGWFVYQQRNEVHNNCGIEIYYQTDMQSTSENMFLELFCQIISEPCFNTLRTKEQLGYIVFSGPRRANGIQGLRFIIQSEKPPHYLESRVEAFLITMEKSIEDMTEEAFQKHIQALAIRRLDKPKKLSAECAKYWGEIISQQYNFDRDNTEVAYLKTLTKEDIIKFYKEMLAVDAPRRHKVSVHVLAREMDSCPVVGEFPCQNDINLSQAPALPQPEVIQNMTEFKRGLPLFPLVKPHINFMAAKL
Each line names hits and unclear results; the compound was inactive in the other large screens; ! = not confirmed by another sample.

COc1cccc(-c2ccc([C@@H]3[C@@H](CO)N4C(=O)CN(C(=O)c5ccncc5)C[C@@H]34)cc2)c1	none
C/C=C/c1ccc([C@H]2[C@@H](CO)N3C(=O)CN(C(=O)c4cnccn4)C[C@@H]23)cc1	none
C[C@@H]1CN([C@H](C)CO)C(=O)c2cc(C#Cc3ccccc3)cnc2O[C@H]1CN(C)C(=O)c1ccccc1	none
Cc1cccc(-c2ccc([C@H]3[C@@H](CO)N4CCCCN(Cc5ccncc5)C[C@@H]34)cc2)c1	IDE exosite FP -5.8
COc1cccc(-c2ccc([C@@H]3[C@H](CO)N4CCCCN(S(=O)(=O)c5cccs5)C[C@@H]34)cc2)c1	IDE exosite FP -6
COc1ccccc1-c1ccc([C@@H]2[C@@H](CO)N3CCCCN(C(=O)NC4CCCC4)C[C@H]23)cc1	IDE exosite FP -8.4
CN(C)CC(=O)N1[C@@H](C#N)[C@@H](c2ccc(-c3cccc(C(=O)N(C)C)c3)cc2)[C@@H]1CO	none
O=C(c1ccccn1)N1C[C@H]2[C@@H](c3ccccc31)[C@H](CO)N2C(=O)C1CCCCC1	none
CCCNC(=O)N1CC(=O)N2[C@H](C1)[C@@H](c1ccc(-c3cccc(C)c3)cc1)[C@@H]2CO	IDE exosite FP -15
FC(F)(F)c1ccccc1CN1[C@@H]2CNC[C@H]1C2c1ccc(-c2ccncc2)cc1 (stereo not given in full)	none
O=C(NC1CCCC1)N1[C@@H]2CNC[C@H]1C2c1ccc(-c2cccnc2)cc1 (stereo not given in full)	none
C[C@@H]1CCCCO[C@@H](CN(C)S(=O)(=O)c2cn(C)cn2)[C@@H](C)CN([C@H](C)CO)C(=O)c2cc(NC(=O)Nc3cccc4ccccc34)ccc2O1	none
CN1CCN(C(=O)C[C@@H]2CC[C@@H]3[C@H](COC[C@@H](O)CN3C(=O)c3ccccc3F)O2)CC1	none
N#C[C@H]1[C@H](c2ccc(-c3cccnc3)cc2)[C@H](CO)N1C(=O)C1CC1	none
COc1ccccc1-c1ccc([C@H]2[C@@H](CO)N[C@@H]2CNC(=O)C2CCCC2)cc1	IDE exosite FP -10.9
COc1ccccc1-c1ccccc1[C@H]1[C@H](C#N)N(C(=O)C2CCC2)[C@H]1CO	none
CN1C(=O)c2cc(NC(=O)c3cscn3)ccc2OC[C@H]2O[C@@H](CC(=O)N3CCOCC3)CC[C@@H]21	none
O=C(C[C@@H]1C=C[C@H](NC(=O)Nc2ccc3c(c2)OCO3)[C@H](CO)O1)NCCCN1CCOCC1	none
CCCNC(=O)N1[C@H](C#N)[C@H](c2ccccc2-c2ccc(OC)cc2)[C@@H]1CO	none
C[C@@H]1CN([C@H](C)CO)C(=O)c2ccccc2-c2ccccc2CO[C@H]1CN(C)S(=O)(=O)c1cn(C)cn1	none
CN(C[C@H]1[C@@H](c2ccccc2)[C@@H](CO)N1C(=O)C1CCC1)C(=O)c1ccncc1	none
CC1C=NC(S(=O)(=O)N2CC[C@H]3[C@@H](CO)N(C)c4ccc(C#Cc5cccnc5)cc4[C@H]32)=N1 (stereo not given in full)	none
CCC(=O)N1[C@H](CN(C(C)C)S(C)(=O)=O)[C@H](c2ccccc2)[C@@H]1CO	none
COCC(=O)N1CCCCN2[C@@H](CO)[C@H](c3ccc(-c4cccc(C)c4)cc3)[C@@H]2C1	IDE exosite FP -3.1
O=C(C1CCCC1)N1CC(=O)N2[C@@H](CO)[C@H](c3ccc(Br)cc3)[C@@H]2C1	none
O=C(Cc1ccccc1)N1CC(=O)N2[C@H](CO)[C@@H](c3ccc(-c4cccc(F)c4)cc3)[C@@H]2C1	none
N#C[C@H]1[C@H](c2ccc(-c3ccccc3F)cc2)[C@@H](CO)N1C(=O)C1CCOCC1	none
C[C@@H]1CN([C@@H](C)CO)C(=O)c2cc(NC(=O)Nc3cccc4ccccc34)ccc2O[C@@H](C)CCCCO[C@@H]1CN(C)S(=O)(=O)c1cn(C)cn1	IDE exosite FP -3.9
COCC(=O)N1[C@@H]2CN(C(=O)Nc3ccccc3Cl)c3ccccc3[C@@H]2[C@@H]1CO	none
COc1ccccc1NC(=O)N1CCCCN2[C@H](CO)[C@@H](c3ccc(-c4cccc(C)c4)cc3)[C@@H]2C1	none
C/C=C/c1ccc([C@H]2[C@@H](CO)N3CCCCN(C(=O)NC4CCCC4)C[C@H]23)cc1	none
C[C@H](CO)N1C[C@H](C)[C@@H](CN(C)C(=O)c2cc(Cl)cc(Cl)c2)OCc2ccccc2-c2ccccc2C1=O	none
C[C@@H]1CN([C@H](C)CO)C(=O)c2cc(NC(=O)Nc3ccc(C(F)(F)F)cc3)ccc2O[C@@H](C)CCCCO[C@@H]1CN(C)S(=O)(=O)c1ccc(Cl)cc1	none
O=C(NC[C@H]1[C@H](c2ccccc2)[C@@H](CO)N1C(=O)C1CC1)NC1CCCC1	none
O=C1CN(Cc2ccc(F)cc2)C[C@@H]2[C@@H](c3ccc(-c4ccccc4F)cc3)[C@@H](CO)N12	none
CCCNC(=O)N1C[C@@H]2N[C@H](C1)C2c1ccc(-c2ccc(F)cc2)cc1 (stereo not given in full)	none
Cc1ccccc1-c1ccc([C@H]2[C@H]3CN(C(=O)Nc4ccc(F)cc4)CC(=O)N3[C@H]2CO)cc1	IDE exosite FP -7
Cc1ccc(-c2ccc([C@H]3[C@@H](CO)N4C(=O)CN(C(=O)CN5CCOCC5)C[C@@H]34)cc2)cc1	none
COCC(=O)NC[C@@H]1N[C@@H](CO)[C@H]1c1ccc(C2=CCCCC2)cc1	none
O=C(NC[C@H]1N[C@@H](CO)[C@H]1c1ccc(-c2ccccc2F)cc1)c1ccccn1	none
CS(=O)(=O)N1CC(=O)N2[C@@H](CO)[C@H](c3ccc(C#Cc4cccc(F)c4)cc3)[C@@H]2C1	none
CCC(=O)NC[C@H]1[C@@H](c2ccc(C3=CCCC3)cc2)[C@@H](CO)N1C(=O)CC	none
C[C@@H](O)C#Cc1ccc([C@@H]2[C@@H](CO)N3CCCCN(S(=O)(=O)Cc4ccccc4)C[C@H]23)cc1	none
COc1cccc(C#Cc2ccc([C@@H]3[C@H](CO)N4C(=O)CN(C(=O)c5ccccc5)C[C@@H]34)cc2)c1	none
CCN1CC(=O)N2[C@H](CO)[C@@H](c3ccc(-c4ccccc4F)cc3)[C@H]2C1	none
C[C@@H]1CN([C@H](C)CO)C(=O)c2cc(NC(=O)Nc3cccc4ccccc34)ccc2O[C@@H](C)CCCCO[C@H]1CN(C)S(=O)(=O)c1cn(C)cn1	none
COCC(=O)N1CCCCN2[C@H](C1)[C@H](c1ccc(-c3ccc(C)cc3)cc1)[C@@H]2CO	none
COCC(=O)N1CCCCN2[C@H](CO)[C@H](c3ccc(-c4ccc(C)cc4)cc3)[C@@H]2C1	none
COc1ccccc1-c1ccccc1[C@@H]1[C@@H](C#N)N(C(=O)C2CC2)[C@@H]1CO	none
CS(=O)(=O)N1CC(=O)N2[C@H](CO)[C@@H](c3ccc(C#Cc4cccc(F)c4)cc3)[C@H]2C1	none
COc1cccc(-c2ccc([C@H]3[C@H](CO)N4C(=O)CN(C(=O)NC(C)C)C[C@@H]34)cc2)c1	IDE exosite FP -6.9
CCN(C[C@H]1[C@@H](c2ccccc2)[C@H](CO)N1C(C)=O)C(=O)c1ccccn1	none
COc1ccccc1-c1ccc([C@@H]2[C@H]3CN(C(=O)NC4CCCC4)CCCCN3[C@H]2CO)cc1	IDE exosite FP -12
COc1ccccc1CN1C[C@@H]2N[C@H](C1)C2c1ccc(-c2ccccc2OC)cc1 (stereo not given in full)	IDE exosite FP -10
Cc1cccc(-c2ccc([C@@H]3[C@H](CO)N4CCCCN(S(=O)(=O)c5cccs5)C[C@@H]34)cc2)c1	IDE exosite FP -8
CCC(=O)Nc1ccc2c(c1)C(=O)N(C)C[C@H](OC)[C@@H](C)CN(C(=O)Cc1cccnc1)[C@@H](C)CO2	none
CC(C)NC(=O)N1CCCCN2[C@H](C1)[C@H](c1ccc(C#Cc3ccccc3F)cc1)[C@@H]2CO	IDE exosite FP -9.59
O=C(Nc1ccccc1)N1CC(=O)N2[C@H](CO)[C@@H](c3ccc(C#Cc4cccnc4)cc3)[C@@H]2C1	none
CNC[C@@H]1OCCCC[C@@H](C)Oc2ccc(N)cc2C(=O)N([C@@H](C)CO)C[C@H]1C	none
CC(C)NC(=O)N1CCCCN2[C@H](C1)[C@H](c1ccc(C#C[C@@H](C)O)cc1)[C@@H]2CO	none
